In the library only some 1.6% were active in any assay of this set; here they are far more common.
KCNQ2 block = inhibitors of rat KCNQ2 potassium channel | O88943 | CHO-K1 KCNQ2, FluxOR thallium flux, 20 min; active compounds read low | B-score at 10 µM | actives 1.1% (n = 310,000);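 active = fluorescence ratio B-score at most minus 3 library SDs, with starting brightness B-score within 2 library SDs, cut at about -5.5 in these data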
Target sequence (O88943 whole entry, looked up): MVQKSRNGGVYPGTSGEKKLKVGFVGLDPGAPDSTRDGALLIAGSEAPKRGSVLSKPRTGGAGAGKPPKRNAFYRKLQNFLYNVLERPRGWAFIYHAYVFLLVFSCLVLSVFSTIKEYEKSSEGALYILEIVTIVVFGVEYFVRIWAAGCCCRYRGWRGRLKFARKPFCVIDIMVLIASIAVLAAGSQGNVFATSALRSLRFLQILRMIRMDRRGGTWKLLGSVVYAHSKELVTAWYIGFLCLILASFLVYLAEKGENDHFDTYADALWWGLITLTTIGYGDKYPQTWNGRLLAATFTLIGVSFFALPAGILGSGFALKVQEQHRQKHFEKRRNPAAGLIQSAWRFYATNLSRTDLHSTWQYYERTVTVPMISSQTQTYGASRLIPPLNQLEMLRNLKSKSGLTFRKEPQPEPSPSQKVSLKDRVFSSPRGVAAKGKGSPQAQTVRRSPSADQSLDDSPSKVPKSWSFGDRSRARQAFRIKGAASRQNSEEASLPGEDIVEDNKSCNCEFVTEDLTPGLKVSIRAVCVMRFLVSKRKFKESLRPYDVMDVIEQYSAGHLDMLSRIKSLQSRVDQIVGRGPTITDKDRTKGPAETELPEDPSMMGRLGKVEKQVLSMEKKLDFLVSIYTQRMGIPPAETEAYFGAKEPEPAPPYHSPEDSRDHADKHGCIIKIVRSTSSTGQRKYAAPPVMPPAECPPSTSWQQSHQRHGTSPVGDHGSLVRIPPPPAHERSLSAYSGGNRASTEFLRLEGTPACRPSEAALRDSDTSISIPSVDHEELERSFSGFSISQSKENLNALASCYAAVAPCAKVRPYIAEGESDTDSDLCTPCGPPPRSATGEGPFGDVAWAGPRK
KCNQ2 pot = KCNQ2 (rat) channel potentiation. O88943. CHO-K1 KCNQ2, FluxOR thallium flux fluorescence; active compounds read high. B-score at 10 µM. actives 0.54% (n = 310,000). AID 2239;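 active = fluorescence ratio B-score at least 3 SD of library B-scores, with initial fluorescence B-score within 3 of them, cut at about 5.3 in these data; same plate scores as AID 2156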;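 note: B-score of peak minus minimum over baseline fluorescence ratio after K+ and Tl+ stimulus; positive B-score means potentiation of KCNQ2 with more thallium influx and brighter signal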
* hit, by the source's call; i = inactive; · = no result shown.

SMILES	KCNQ2 block	KCNQ2 pot
Cc1cccc(-c2nnc(SCC(=O)c3ccc(O)cc3O)n2C)c1	i	0.11
c1ccc(CCc2nn3c(C4COc5ccccc5O4)nnc3s2)cc1 (stereo unspecified)	-6.1*	-6.1
Brc1csc(C=Nc2ccc3c(c2)OCCOCCOCCOCCO3)c1	i	0.47
COc1ccc(NC(=O)c2cccc(S(=O)(=O)N3CCCCCC3)c2)cc1	i	·
CCOc1ccc(OCC)c(NC(=O)CN2CCN(c3cc(C)ccc3C)CC2)c1	-5.6*	-5.6
COc1ccc(Oc2ccc(C(F)(F)F)cc2NC(=O)c2ccc(C)cc2)cc1	-5.6*	-5.6
O=c1[nH][nH]c(C(F)(F)F)c1/C=N/N1CCOCC1	i	0.39
O=C(NCc1ccc(CNC(=O)c2ccco2)cc1)c1ccco1	i	·
CCCCc1ncc(CN2CCC(n3nccc3NC(=O)c3ccccc3Cl)CC2)[nH]1	i	0.01
CCOc1ccc(/C=C2/SC(=O)NC2=S)cc1	i	26*
O=C1CC(=O)N(CCc2ccccc2)C(=O)N1CCc1ccccc1	i	2.8
O=C(Nc1cccc(S(=O)(=O)N2CCCCCC2)c1)C1CCC1	i	0.87
CCOC(=O)C1CCCN(C(=O)c2cc(-c3ccc(C)cc3)nc3ccccc23)C1 (stereo unspecified)	-5.6*	-5.6
CN1CCN(c2ccccc2NC(=O)Cc2ccc(Cl)cc2)CC1	i	1.9
Cc1ccc(S(=O)(=O)c2nc(-c3ccccc3Cl)oc2N(C)C)cc1	i	·
C/C(=C\C(=O)c1ccc(Br)cc1)Nc1cccc(Cl)c1	-6.2*	-6.2
Cc1nc2c(-c3ccc(F)cc3)c(C)nn2c(C)c1CCC(=O)N1CCN(c2ccccc2)CC1	i	·
COc1ccccc1OCCSc1nc2ccccc2n1CC(N)=O	i	·
Cc1ccc(S(=O)(=O)N(C)CC(O)Cn2c3ccccc3c3ccccc32)cc1 (stereo unspecified)	i	·
N#C/C(C(=O)N1CCCC1)=C1/N=C(N)c2ccccc21	i	0.06
COc1ccc(C(=O)CC(c2ccccc2)C2C(=O)CCCC2=O)cc1 (stereo unspecified)	i	0.02
Cc1ccc(C)c(CN2CCCN(Cc3cc(C)ccc3C)S2(=O)=O)c1	i	·
c1ccc(Cn2c(CNc3nc4ccccc4n3CCN3CCOCC3)nc3ccccc32)cc1	-6*	-6
COc1ccc(CCN2CCCC(CN(C)Cc3cc(OC)c(OC)c(OC)c3)C2)cc1 (stereo unspecified)	i	0.93
O=[N+]([O-])c1ccc(NCc2ccc(Cl)cc2)nc1	i	0.01
SMILES	KCNQ2 block	KCNQ2 pot
CN(C(=O)COc1cc(=O)n(C)c2ccccc12)c1ccc(Cl)cc1	i	·
Cc1nc(N2CCN(c3ccccn3)CC2)c2c(C)c(C(=O)Nc3c(C)cc(Br)cc3C)sc2n1	-7.9*	-7.9
CCN1CC(CN(C)Cc2cn(-c3ccc(C)cc3)nc2-c2cccc(C)c2)CC1=O (stereo unspecified)	i	·
COC(=O)CNC(c1ccccc1)c1cc(C)ccc1NC(=O)CNC(=O)OCc1ccccc1 (stereo unspecified)	-5.8*	-5.8
COc1ccc(C(=O)NNC(=O)COc2ccc(Cl)cc2C)cc1S(=O)(=O)N1CCOCC1	-5.6*	-5.6
CC1(C)CN=C(N(Cc2ccccc2)C(=O)Nc2ccccc2)S1	-6.4*	-6.4
O=C(Nc1cccc(-n2cccn2)c1)C1CCCN(Cc2cc3ccccc3[nH]2)C1 (stereo unspecified)	-8.2*	-8.2
COc1cc(CCN2C(=O)c3cccc4cccc(c34)C2=O)c(S(=O)(=O)N2CCC(C)CC2)cc1OC	-6.7*	-6.7
O=C(c1ccco1)N1CCN(c2ncnc3c2cnn3-c2ccccc2)CC1	i	0.79
O=C(CSCc1ccccc1)NNc1c(F)c(F)cc(F)c1F	i	·
O=C(CCc1ccccc1)Nc1ccc(NC(=O)c2ccco2)cc1	i	0.76
N#Cc1nc(COc2ccccc2)oc1N1CCN(c2cccc(Cl)c2)CC1	-5.9*	-5.9
O=C(Nc1ccc(F)cc1)C(NC1CCCCC1)c1ccccc1 (stereo unspecified)	-6*	-6
COc1ccc(Br)cc1-c1noc(-c2ccccc2)n1	i	·
CCC(C)c1ccc(NC(=S)NC(C)C2CCCO2)cc1 (stereo unspecified)	i	·
CCOC(=O)c1c(S(=O)(=O)Nc2ccc(C)cn2)c(C)n(C)c1C	i	0.44
CC(=O)N(C1=C(Cl)C(=O)c2ccccc2C1=O)C1CCCCC1	-5.7*	-5.7
O=C(N1CCCC1)C(F)(F)Oc1ccc(F)cc1	i	0.21
NC(=NCCc1c[nH]c2ccccc12)NC(=O)c1ccc(Cl)cc1	-5.7*	-5.7
CCOC(=O)N1CCC(n2c(SCC(=O)N3CCCC3)nc3ccccc3c2=O)CC1	i	·
CCOc1ccc(C(=O)CC(=O)C(=O)NCCc2ccc(OC)c(OC)c2)cc1	i	·
O=C(CN1CCN(c2ccc(C(F)(F)F)cn2)CC1)NCc1ccc2c(c1)OCO2	i	·
CS(=O)(=O)c1ccccc1C(=O)N(CCc1ccccc1)Cc1ccccc1	-5.6*	-5.6
CCOc1ccccc1Nc1nc(N)nc(CN2CCCCC2C)n1 (stereo unspecified)	i	0.16
Cc1nn(Cc2ccccc2)c2ncccc12	i	·
SMILES	KCNQ2 block	KCNQ2 pot
CCCn1nc2cc(C(=O)NCCc3cccs3)ccc2c1OCC	i	0.68
CCn1c(CC(=O)Nc2cccc(Cl)c2Cl)nnc1SCCOc1ccc(OC)cc1	-6.1*	-6.1
Cc1cc(C)c2nc(NCCCNC(=S)NCCCN(C)C)c(C#N)cc2c1	-7.3*	-7.3
CN1CCN(S(=O)(=O)c2cccc(C(=O)N(C)CC(=O)Nc3ccc(F)c(F)c3F)c2)CC1	i	0.62
C/C(=N\Nc1ccc(S(N)(=O)=O)cc1[N+](=O)[O-])c1cccnc1	i	0.75
O=c1oc2c(-c3cccc(F)c3)cc(O)cc2s1	i	·
COc1ccccc1NC(=O)c1ccc2nc(-c3ccccc3)c(-c3ccccc3)nc2c1	-7.1*	-7.1
CCOC(=O)c1cnc(/N=C/N(C)C)s1	i	·
CCc1nc(N(CC)CC)c2oc3ccccc3c2n1	i	·
CCN1C(=O)C(C(=O)c2ccccc2)SC1=S (stereo unspecified)	i	·
O=C(N/N=C/c1cccnc1)c1cc(Br)ccc1O	i	·
COc1ccccc1CN(C)C(=O)c1cc(-c2cc(OC)c(OC)c(OC)c2)nc2ccccc12	i	·
O=C(CN1C(=O)C2CC=CCC2C1=O)Nc1nc2ccc(F)cc2s1 (stereo unspecified)	-6.7*	-6.7
CC(=O)Nc1c(-c2ccccc2)nc2ccc(Cl)cn12	i	·
COc1ccccc1N1CCN(C(=O)c2ccc3[nH]c(C)c(C)c3c2)CC1	i	·
Cc1ccccc1-c1cc(C(=O)N2CCCC2)c2ccccc2n1	i	0.36
COc1cc(-c2nc(C(=O)NCC3CCCO3)cc3c2[nH]c2ccccc23)cc(OC)c1OC (stereo unspecified)	-6.7*	-6.7
